This is a sample that favours compounds with a hit; in the whole collection about 7.9% have one here.
Marburg entry inh: qHTS for inhibitors of binding or entry into cells for Marburg Virus. 1.8% of 300,000 active. Marburg virus pseudotyped entry inhibition, cell reporter. Potency, µM (doses to about 37.8 µM), for inactives: top-dose activity change, negative = inhibition, actives largely listed as inhibitors; calls by dose curve; tested in HEK293 cells; note: potency is the fitted concentration of half-maximal effect
HCV inh: qHTS Assay for Inhibitors of Hepatitis C Virus (HCV); 3.4% of 340,000 active; AID 651820, 2012; Huh7.5.1 HCVcc-Cre infection, luciferase reporter, 44 h; Potency, µM (top dose mostly 41.8 µM), for the others: top-dose activity change, negative = inhibition, usual class: inhibitors; active = well fitted inhibition curve with a large enough effect; inconclusive = small, poorly fitted or top-dose-only effect, or another doubt; inactive = no such curve, though single readings can be large or run the other way; note: potency is the fitted concentration of half-maximal effect
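Seed cells (1,000/well) for 4 h; treat with compound and infect with HCVcc-Cre, moi about 0.5. Incubate 44 h, then detect luciferase activity.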
Lassa entry inh: qHTS for Inhibitors of binding or entry into cells for Lassa Virus | Lassa virus pseudotype entry inhibition, cell reporter | Potency, µM (titrated, usually from 37.9 µM), inactives show at the highest dose activity change, negative = inhibition, hits mostly inhibitors | 1.2% of 300,000 active; calls by dose curve; tested in HEK293 cells; note: potency is the fitted concentration of half-maximal effect; nearly all actives have a fitted effect of over 50% in size
HCMV antiviral: qHTS Assay for inhibitors of the human cytomegalovirus (HCMV) | HFF cells, HCMV-luciferase reporter, 72 h; hits give low values | activity change, negative = inhibition, % at 57.5 µM | 4.5% of 410,000 active | AID 1259415, 2018; in the data active = activity change below about -60%; inconclusive = no clear call, values can overlap the other calls; inactive = above about -39%
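Two compound doses tested in HFFs infected with HCMV-luciferase, MOI 1 PFU/cell, 72 h at 37C. Lysate luminescence read with OneGlo; data normalized against buffer-only and 10uM Salinomycin inhibitor controls.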
FMDV inh: High Throughput Screening for Foot and Mouth Disease Virus Antivirals; FMDV antiviral cell-based qHTS; Potency, µM (highest dose often 57.9 µM), inactives show at the highest dose activity change, negative = inhibition, actives largely listed as inhibitors; 1.2% of 410,000 active; calls by dose curve; tested in HEK293T cells; note: read-out not given here; potency is the fitted concentration of half-maximal effect; nearly all actives have a fitted effect of over 45% in size
The depositor's hits bear a star; ? = inconclusive; . = not tested or not shown; [ ] = dose if it differs, or a comment. % is set by controls: 0 for no effect and ±100 for the full control effect.

SMILES	Marburg entry inh	HCV inh	Lassa entry inh	HCMV antiviral	FMDV inh
Clc1cccc(-c2nc3ccccn3c2Nc2ccc3c(c2)OCCO3)c1	-25%[46.1 µM]	.	1%[46.1 µM]	-104*	-4%
COc1ccc(N/C(=N/c2nc(C)cc(C)n2)NC(=O)C(C)C)cc1OC	8%	.	.	.	.
COc1cc(/C=C/c2[nH]c(=O)[nH]c(=O)c2[N+](=O)[O-])cc([N+](=O)[O-])c1O	.	6%	.	4	-19%
CC(=O)c1ccccc1C(=O)N1CCCC(CNC(=O)c2ccc(F)cc2)C1 (stereo not drawn)	.	.	.	-11	24%
CCC(C)c1ccc(NC(=O)N2CCN(C(=O)C3CCCO3)CC2)cc1 (stereo not drawn)	21%	.	-18%	14	-8%
COC(=O)C1=COC(C)C2CN3CCc4c([nH]c5ccccc45)C3CC12 (stereo not drawn)	.	-69%	.	.	-13%
COc1ccc2c(C)c(Cl)c(=O)oc2c1	4%	-7%	-5%	5	-21%
Cc1nnc2c(SC(C)C)nc3ccccc3n12	.	?	.	-82*	-1%
COc1ccccc1CNC(=O)c1cc2cc(C)ccc2n1C	?	.	?	?	20%
CC(C)C[C@H](NC(=O)c1nc[nH]c1C(=O)NC(c1ccccc1)c1ccccc1)C(=O)OC(C)(C)C	.	1%	.	-63*	-19%
CCc1sc(Nc2ccc(C)cc2Br)nc1-c1cc2cccc(OC)c2oc1=O	.	.	?	-12	-10%
COc1ccc(-c2cc(C(C)=O)c(C)n2CCC(=O)Nc2cc(Cl)ccc2C)cc1	.	.	-24%[46.1 µM]	0	-9%
O=[N+]([O-])c1cccc(CN2CCN(Cc3ccc(Cl)cc3)CC2)c1	-1%[46.1 µM]	10µM*	-21%	-77*	?
O=C(Nc1ccc(F)cc1)c1ccc(CN2CCc3ccccc3C2)cc1	.	5.6µM*	.	0	?
CCCC(=O)N/C(N)=N/c1nc(C)c2cc(C)ccc2n1	-18%[46.1 µM]	6.3µM*	?	-2	15%
O=S(=O)(Cc1ccccc1Cl)NCCc1ccc(F)cc1	.	-3%	.	12	12%
O=C(CSc1c2c(nc3cc(Cl)ccc13)CCCC2)N1CCN(c2ccccc2)CC1	-27%[46.1 µM]	.	-10%[46.1 µM]	-78*	?
Cc1cc(C(=O)Nc2cccc(C(=O)O)c2)c(C)o1	-18%	20%	15%	50	-5%
Cc1cc2nc(C3CCCN(C(=S)Nc4ccccc4C)C3)[nH]c2cc1C (stereo not drawn)	-21%	10µM*	?	-17	.
Cc1ccc(OCCCCCCN2CCNCC2)c(Br)c1	13µM*	?	?	-63*	-19%
CCOc1ccc(/C=N/NC(=O)c2cc3c(OC)cc(OC)cc3[nH]2)cc1OC	.	?	.	-4	-21%
Cc1ccc(Cn2ccc(-c3cnc(-c4ccccc4)s3)n2)cc1	-24%[46.1 µM]	?	?	?	-27%
CCC1(C2CCN(C(=O)c3cc4ccccc4o3)CC2)NC(=O)N(CCc2scnc2C)C1=O (stereo not drawn)	.	.	.	.	14%
CCN(CC)c1ccc(/C=N/NC(=S)NCc2ccco2)cc1	?	?	2.1µM*	?	?
Cc1cc([N+](=O)[O-])c2ccccc2[n+]1[O-]	.	11µM*	.	.	?
SMILES	Marburg entry inh	HCV inh	Lassa entry inh	HCMV antiviral	FMDV inh
COc1ccc(CN2CCN(CC(O)Cn3c4ccccc4c4ccccc43)CC2)cc1 (stereo not drawn)	-1%	11µM*	-2%	-11	?
O=C(COc1ccc(Br)cc1)Nc1ccc([N+](=O)[O-])cn1	12%	2%	4%	-31	8%
CC(C)(C)c1ccc(C(=O)NCc2ccc(Cl)cc2)cc1	0%	1%	-18%	-16	.
COc1ccc([C@H]2CC(=O)C=C(c3cccc(C(C)C)c3)C2)cc1OC	.	?	.	-27	25µM*
Cc1cc(C)n2nc(SCC(=O)Nc3cccc(C(F)(F)F)c3)nc2n1	-33%[46.1 µM]	.	4%[46.1 µM]	?	-9%
O=C(N/N=C/c1ccc(-c2ccccc2Cl)o1)c1ccccc1	?	13µM*	?	-33	28%

Source: PubChem
